Screening data as filed in PubChem.
Compounds with a hit are over-represented: about 9.4% of the library has one in this group of screens.
AMA1 RON2 block: inhibitors of Plasmodium falciparum AMA1-RON2 interaction. AlphaScreen AMA1-biotinylated RON2 peptide binding. Potency, µM (doses to about 58.2 µM), for inactives: top-dose activity change, negative = inhibition, actives largely listed as inhibitors. 360,000 tested, 0.2% active;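 note: 0% = vehicle wells and -100% = peptide control; nearly all actives have a fitted effect of over 45% in size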
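AMA1 (3D7) with his tag at 25 nM final met compounds first, then biotinylated RON2 peptide at 25 nM; detection used donor plus acceptor beads, 10 µg/mL apiece, read by AlphaScreen after 30 min at room temperature.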
Pf growth 96h: inhibits malaria parasite growth, 96 h | P. falciparum luciferase reporter growth, 96 h | Potency, µM (highest dose often 28.7 µM), without a hit: at the highest dose activity change, negative = inhibition, usual class: inhibitors | 320,000 tested, 6.9% active | AID 504834; note: % is set by controls: 0 for no effect and ±100 for the full control effect
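Readout is luminescence from an integrated firefly luciferase in P. falciparum. Red cells, 2% hematocrit and 0.05% parasitemia final, were cultured with compound through two parasite generations (96 hours) at 37 C, 5% CO2.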
SARS PLP yeast: inhibitors of SARS-CoV papain-like protease in yeast; S. cerevisiae expressing SARS-CoV PLpro, growth rescue; Potency, µM (titrated, usually from 32.9 µM), for the others: at the highest dose activity, positive = growth rescue, usual class: activators; 330,000 tested, 0.19% active; AID 485353; calls by dose curve; note: 0% is about no effect; nearly all actives have a fitted effect of over 55% in size
Pf growth 48h: inhibits P. falciparum growth in the first generation, 48 h | 310,000 tested, 5.9% active | P. falciparum luciferase growth in erythrocytes, 48 h | Potency, µM (series often up to 28.7 µM), inactives show top-dose activity change, negative = inhibition, usual class: inhibitors; note: % is set by controls: 0 for no effect and ±100 for the full control effect
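Luminescence readout; reporter = integrated firefly luciferase in P. falciparum. RBC culture at 2% hematocrit, 0.1% parasitemia final, 37 C/5% CO2; decreased signal taken as growth inhibition.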
Active calls of the source: *; ? = inconclusive; / = no result given; [ ] = remark or other dose. Unless noted, calls come from the whole dose curve; as a rule, active = well fitted curve in the direction sought with a large enough effect; inconclusive = small, poorly fitted or top-dose-only effect, or another doubt; inactive = no such curve, though single readings can be large; an effect the other way counts as inactive or inconclusive. Potency is the fitted concentration of half-maximal effect.

SMILES | AMA1 RON2 block | Pf growth 96h | SARS PLP yeast | Pf growth 48h
COc1ccc(CCN(/C=C2\Sc3ccccc3C2=O)C(C)=O)cc1OC | 40% | 38% | -1% | 100%
Cc1cccc(NC(=O)Cn2cccc2)c1 | -3% | -8% | 3% | 51%
CCCCCn1c(=O)[nH]c2cc(C(=O)N3CCN(c4ccc(F)cc4)CC3)ccc2c1=O | -9% | / | / | /
O=C(Nc1nc2cc3c(cc2s1)OCCO3)c1ccc([N+](=O)[O-])o1 | -5% | 8.3µM* | 0% | -15%
NNC(=O)CN1C(=O)Nc2ccc(Br)cc2C1c1ccccc1 (centres undefined) | 1% | 73% | ? | ?
CC(=O)Oc1ccc(N(C(C)=O)S(=O)(=O)c2ccccc2)c2ccccc12 | -10% | / | / | /
COc1ccc(OC)c(S(=O)(=O)N2CCC(C(=O)N3CCCCCC3)CC2)c1 | -7% | 4% | 0% | 6%
COc1ccc(CNC(=O)c2ccncc2)cc1 | -13% | 3.3µM* | 1% | 1%
Cc1ccc(NC2CCCN(C(=O)CCC3=NNC(=O)CC3)C2)cc1C (centres undefined) | -5% | 8.3µM* | 1% | 8%
CN(C)CCCNC(=O)c1ccc(-c2cc(O)c3ncccc3c2)cc1 | / | 6.6µM* | 3% | 10µM*
Cc1cc2c(cc1C)NC(CC(=O)NCc1ccccc1)C(=O)N2 (centres undefined) | -1% | 21% | -6% | ?
CCOc1ccc(C(=O)Nc2cccc(NC(=O)c3cccs3)c2)cc1[N+](=O)[O-] | -5% | 12µM* | 1% | -16%
CCCNC(=O)COc1coc(CN2CCN(c3cccc(Cl)c3)CC2)cc1=O | -1% | 10µM* | -8% | -16%
O=C(CSc1nnc(CNC(=O)c2ccc(F)cc2)o1)NCc1ccccc1 | 4% | -27% | 12% | 50%
Cc1ccc(OC(=O)C2c3ccccc3Oc3ccccc32)cc1C | 24% | 5.2µM* | 5% | -12%
COc1ccc(OC)c(-c2oc3ccccc3c(=O)c2O)c1 | 5% | ? | -1% | ?
Cc1nc2ccccc2c(=O)n1NC(=O)c1cc(Br)ccc1Cl | -20% | 18% | -5% | 49%
COC(=O)C1CCN(c2nc3ccccc3nc2C(C#N)C(=O)OCC(C)C)CC1 (centres undefined) | 2% | ? | -2% | ?
O=C(/C=C/c1c(F)cccc1Cl)NCc1ccco1 | 0% | 113% | -14% | 13%
CCOC(=O)C(CC)Sc1nc2c(cnn2-c2ccc(F)cc2)c(=O)[nH]1 (centres undefined) | -6% | ? | 0% | -4%
O=C(CNC(=O)c1[nH]cnc1C(=O)NC(c1ccccc1)c1ccccc1)OCc1ccccc1 | 150% | 1.9µM* | 7% | ?
O=S(=O)(Nc1cccc(F)c1)c1cccc2nsnc12 | -6% | 7% | -1% | 3%
Cc1cccc(N2CCN(C(=O)c3ccc(NC(=O)CC4SC(N5CCCC5)=NC4=O)cc3)CC2)c1C (centres undefined) | -4% | / | -1% | /
COc1ccccc1/C=N/n1c(N)c(S(=O)(=O)c2cccs2)c2nc3ccccc3nc21 | 3% | / | 4% | 6.6µM*
Cc1cc(C(=O)COC(=O)c2ccc3c(c2)NC(=O)CS3)c(C)n1CCc1ccc(Cl)cc1 | 1% | 1% | 0% | 44%
SMILES | AMA1 RON2 block | Pf growth 96h | SARS PLP yeast | Pf growth 48h
COc1ccc(C(CNC(=O)c2oc3ccccc3c2C)N2CCCC2)cc1 (centres undefined) | -4%[11.6 µM] | 9.3µM* | -1% | 9.3µM*
CN1CCN(c2ccc(NC(=O)c3ccc(-c4ccc(Cl)cc4)o3)cc2)CC1 | ? | ? | -1% | 2.9µM*
Cc1ccc(C)n1-c1ccc(C(=O)NCC2CCCO2)cc1 (centres undefined) | 2% | 10µM* | -5% | -11%
COC(=O)C1(Cc2ccccc2)NC(c2ccccc2C)C2C(=O)N(c3ccc4c(c3)OCO4)C(=O)C21 (centres undefined) | 0% | 23% | 13% | 12µM*
Cc1cc(N/N=C/c2ccc(O)cc2O)c2ccccc2n1 | 115% | -23% | -4% | ?
O=[N+]([O-])c1ccc(/C=N/NC(=S)Nc2ccccc2F)o1 | 19% | 32% | -28% | 18%
COc1ccc(NC(=O)N2CCC(C(=O)c3ccc(F)cc3)CC2)cc1 | 25% | 31% | -1% | -16%
CC1(C)CC(=O)/C(=C(\O)CCCN2C(=O)c3ccccc3C2=O)C(=NCC(=O)O)C1 | -15% | 37% | -1% | 6%
O=C(Nc1cnn(Cc2ccc(F)cc2)c1)c1cc2nc(-c3ccco3)cc(C(F)(F)F)n2n1 | -13% | 10µM* | 4% | 7%
Cc1cccc(N2CCN(C(C(=O)NCc3ccccc3)c3ccc(C(F)(F)F)cc3)CC2)c1C (centres undefined) | -4% | / | / | /
Cc1cccc(Oc2cc(NC(=O)Cn3cnc([N+](=O)[O-])n3)cc([N+](=O)[O-])c2)c1 | -7%[2.32 µM] | 117% | 4% | ?
CC(=O)Nc1ccc(SC[C@H](Cc2ccccc2)N2CCN(CC(C)C)CCC2=O)cc1 | 22% | 4.7µM* | -2% | 7.4µM*
COc1ccc(CCNC(=O)C2CCN(S(=O)(=O)c3cc(OC)ccc3OC)CC2)cc1 | 2% | / | -3% | ?
Cc1ccc2c(c1)C(=C(C#N)C#N)C(=O)N2CCN1CCOCC1 | 7% | -5% | -4% | -5%
COC(=O)CCC(=O)Nc1sc(Cc2ccccc2)c(C)c1C(N)=O | -5% | 33% | 0% | 16%
CCC1(c2ccccc2)NC(=O)N(CC(=O)N2CCc3ccccc32)C1=O (centres undefined) | -1%[11.6 µM] | / | 1% | /
O=C(COc1cccc(C(F)(F)F)c1)NNC(=O)Cc1ccc(S(=O)(=O)N2CCOCC2)s1 | 113% | ? | -5% | 13µM*
COc1ccc(CNC(=O)c2onc(C)c2Cl)cc1 | 0% | 13µM* | 1% | -3%
CCn1c2ccccc2c2cc(N=C3SC(CC(=O)Nc4ccccc4OC)C(=O)N3CCOC)ccc21 (centres undefined) | -1% | ? | 10% | 9.3µM*
O=C(O)c1ccc(C2CCCCC2)cn1 | 13µM* | -9% | -6% | ?
CC(C)(c1ccccc1)c1ccc(OCC(O)CN2CCCC2)cc1 (centres undefined) | -1% | -31% | -3% | 13µM*
Cc1cc(Cl)c(S(=O)(=O)N2CCN(c3ccc(F)cc3)CC2)cc1OCC(N)=O | 10% | 8% | -8% | ?
CCc1ccc(-n2cc(-c3ccc(F)cc3)[n+]3c2SCCC3)cc1 | -14% | ? | -5% | 1.5µM*
COc1ccc(CCNC(=O)COc2ccc(S(=O)(=O)NC3CCCCC3)cc2Cl)cc1 | 0% | ? | -6% | 13µM*
O=C(NCCc1ccccc1)C1CCCN(S(=O)(=O)c2cccnc2)C1 (centres undefined) | 21% | 11% | 4% | -4%
